In the library only some 4.1% were active in any assay of this set; here they are far more common.
hcDAF12 agonist: H. contortus DAF-12 activation, primary screen | HEK293 hcDAF-12 lit1-tk-luc reporter, luminescence; 0% DMSO, 100% Δ7-dafachronic acid | hit rate 1.4% among 370,000 | activation, % at 6.8 µM;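 active = activation above the mean of all tested compounds plus 3 SD, cut at about 5.5% in these data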
DAX1 inh-1: inhibits human nuclear receptor DAX1. P51843. HEK293 Gal4-DAX1 luciferase reporter, luminescence. inhibition, % at 6.75 µM. hit rate 0.99% among 340,000;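 active = inhibition above the mean over all tested compounds plus 3 SD, cut at about 4.2% in these data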;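 also: inhibition shows as a rise in luminescence from relieved DAX1 repression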
hgDAF-12 ag: agonists of H. glycines DAF-12 nuclear receptor. activation, % at 6.8 µM. HEK293 GAL4-hgDAF12 UAS-luciferase reporter, agonist luminescence; normalized to butyrate control. hit rate 1.8% among 370,000;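 active = activation above a cutoff set at the mean of all screened compounds plus 3 SD, cut at about 10% in these data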
ssDAF-12 act: S. stercoralis DAF-12 activation, primary screen; HEK293 ssDAF-12/GRIP1 lit1-tk-luc reporter, luminescence; % of 3 µM dafachronic acid response; activation, % at 6.8 µM; hit rate 1% among 370,000; AID 652126;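 active = activation above the mean over all tested compounds plus 3 SD, cut at about 0.9% in these data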
DAX1 inh-2: inhibitors of DAX1 repression of SF-1 activated StAR promoter; HEK293T StAR-luciferase reporter, SF-1/DAX-1 repression relief; inhibition, % at 6.8 µM; hit rate 1.1% among 370,000; AID 652010;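 active = inhibition above the mean over all tested compounds plus 3 SD, cut at about 3.6% in these data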;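 also: higher inhibition means more luminescence from relief of DAX-1 repression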
hgDAF12 conf: confirmation of H. glycines DAF-12 agonists. shares compounds with hgDAF-12 ag. HEK293 GAL4-hgDAF12 luciferase reporter, agonist mode; percent of butyrate response. activation, % at 6.8 µM. hit rate 80% among 3,300. AID 743050;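 active = mean activation over triplicate wells above the hit cutoff derived from the earlier primary screen, cut at about 11% in these data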
LXRb DAF12 ctr: LXR-beta agonism as DAF-12 counter-screen; shares compounds with hgDAF-12 ag; activation, % at 6.8 µM; 3,300 tested, under 10 active; HEK293 Gal4-LXR luciferase reporter, 24 h;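 active = mean activation of the triplicate above a set limit carried over from the primary screen, none filed active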
Target sequence (P55055 whole entry, looked up, the tested form may be a part): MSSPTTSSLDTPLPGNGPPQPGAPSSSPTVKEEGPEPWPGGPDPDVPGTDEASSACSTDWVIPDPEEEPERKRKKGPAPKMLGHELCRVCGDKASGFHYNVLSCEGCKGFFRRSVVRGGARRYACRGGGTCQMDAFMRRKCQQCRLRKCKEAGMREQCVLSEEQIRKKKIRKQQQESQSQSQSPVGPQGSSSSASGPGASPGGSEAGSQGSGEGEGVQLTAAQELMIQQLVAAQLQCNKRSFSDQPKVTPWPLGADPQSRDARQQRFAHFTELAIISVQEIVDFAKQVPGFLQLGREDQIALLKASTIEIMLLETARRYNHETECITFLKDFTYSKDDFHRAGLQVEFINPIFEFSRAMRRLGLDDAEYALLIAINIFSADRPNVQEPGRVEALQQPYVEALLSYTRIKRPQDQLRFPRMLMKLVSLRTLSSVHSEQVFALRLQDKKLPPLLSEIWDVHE
Numbers stand for hits; 0 = inactive; - = no result given.

SMILES | hcDAF12 agonist | DAX1 inh-1 | hgDAF-12 ag | ssDAF-12 act | DAX1 inh-2 | hgDAF12 conf | LXRb DAF12 ctr
CCCCNC(=O)C[C@H]1C[C@@]2(C(=O)OC)C(=C[C@H](COCc3ccccc3)O[C@@H]2C)N(Cc2cccc3ccccc23)C1=O | 0 | - | 0 | 0 | 0 | - | -
C/C(=N\NC(=O)COc1ccccc1[N+](=O)[O-])c1cccs1 | 0 | 0 | 15.1 | 0 | 0 | 10.9 | 0
O=C(COc1ccccc1[N+](=O)[O-])Nc1ccc(Br)cc1 | 0 | 6.8 | 16.4 | 0 | 0 | 11.3 | 0
COc1cccc([C@@H]2NC(=O)C/C=C/[C@H](C)[C@H](c3cccc(OC)c3)NC(=O)C/C=C/[C@@H]2C)c1 | 0 | - | 0 | 0 | 0 | - | -
CCC/C=N/NC(=O)c1cccc(Br)c1 | 0 | 0 | 14.4 | 0 | 0 | 0 | 0
O=C(NNC(=S)Nc1ccccc1)c1ccc(O)cc1 | 0 | 6.0 | 15.4 | 0 | 0 | 12.1 | 0
O=C(NCCc1cn2ccsc2n1)C1CCCCC1 | 0 | 0 | 0 | 0 | 0 | - | -
Cc1ccc(CN2CCN(CC(C)C)C(CCO)C2)s1 (stereo unspecified) | 0 | 0 | 15.1 | 0 | 0 | 0 | 0
NC(=NCCc1c[nH]c2ccccc12)NC(=O)OCc1ccccc1 | 0 | - | 0 | 0 | 0 | - | -
CC(Cc1ccccc1)Nc1ncnc2c1ncn2C1OC(CO)C(O)C1O (stereo unspecified) | 0 | 0 | 0 | 0 | 0 | - | -
COc1cc(/C=C/c2ccc3cccc(O)c3n2)cc(Cl)c1OC | 0 | 0 | 13.8 | 0 | 0 | 17.1 | 0
COC(=O)c1ccc(COc2ccc(/C=N/Nc3cccc(C(=O)O)c3)cc2)cc1 | 0 | 0 | 17.0 | 1.4 | 0 | 13.3 | 0
Clc1ccc(-c2nc3ccccn3c2CN2CCOCC2)cc1 | 0 | 0 | 0 | 0 | 0 | - | -
COc1ccc(C(=O)N/N=C(\C)Cn2cnc([N+](=O)[O-])n2)cc1 | 0 | 0 | 15 | 0 | 0 | 0 | 0
Oc1ccccc1C=Nc1ccccc1-c1nc2ccccc2[nH]1 | 0 | 0 | 18.1 | 0 | 0 | 0 | 0
O=C(/C=C/c1ccc(Br)cc1)NC(=O)c1ccccc1O | 0 | 0 | 13.3 | 0 | 0 | 12.2 | 0
c1ccc(-c2noc(-c3cccnc3)n2)nc1 | 0 | 0 | 14 | 0 | 0 | 12 | 0
Cc1ccc(NC(=O)c2ccc(F)cc2)nc1 | 0 | 0 | 14.6 | 0 | 0 | 11.7 | 0
Cn1nnc2cc(C(=O)Nc3ccc4ccccc4c3)ccc21 | 0 | 0 | 15 | 0 | 0 | 17 | 0
COC(=O)c1cc(=O)n(Cc2ccc3c(c2)OCO3)c(=Nc2ccc(F)cc2)s1 | 0 | 0 | 0 | 0 | 0 | - | -
COc1ccc(C2CC(c3ccncc3)=NN2c2ccc(S(N)(=O)=O)cc2)cc1 (stereo unspecified) | 0 | 0 | 26.1 | 0 | 0 | 21.5 | 0
C[C@H]1COc2cc(Br)ccc2S(=O)(=O)N1Cc1cn(Cc2ccc(Cl)cc2)nn1 | 0 | - | 0 | 0 | 0 | - | -
O=S(=O)(CS(=O)(=O)c1ccccc1Br)c1ccccc1Br | 0 | - | 0 | 0 | 0 | - | -
CN1CCN(C(=S)c2ccc([N+](=O)[O-])cc2)CC1 | 0 | 0 | 0 | 0 | 0 | - | -
CCOC(=O)c1c(C)[nH]c(C(=O)OCC(=O)Nc2cccnc2Cl)c1C | 0 | 0 | 0 | 0 | 0 | - | -
SMILES | hcDAF12 agonist | DAX1 inh-1 | hgDAF-12 ag | ssDAF-12 act | DAX1 inh-2 | hgDAF12 conf | LXRb DAF12 ctr
Cc1cc2c(c(=O)o1)[C@@]1(C(=O)N(C)c3cc(Br)ccc31)C1=C(CCCC1=O)O2 | 0 | - | 0 | 0 | 0 | - | -
CC(=O)c1ccc(NC(=O)/C(Cl)=C/c2ccccc2)cc1 | 0 | 0 | 17 | 0 | 0 | 12 | 0
O=C(Cc1ccccc1)N1CCC(Oc2cccnc2)CC1 | 0 | - | 0 | 0 | 0 | - | -
O=C(O/N=C1/CCCc2occc21)c1ccccc1 | 0 | 0 | 0 | 0 | 0 | - | -
CN(c1ccc(C(=O)N2CCN(Cc3ccccc3)CC2)cc1)S(=O)(=O)c1ccccc1 | 0 | 0 | 0 | 0 | 0 | - | -
CC(C)N=C1NN=C(c2ccc(Cl)c(Cl)c2)CS1 | 0 | - | 19 | 0 | 0 | 19 | 0
CCCCNC(=O)C[C@H]1C[C@@]2(C(=O)OC)C(=C[C@H](C(C)(C)C)O[C@@H]2C)N(Cc2ccco2)C1=O | 0 | - | 0 | 0 | 0 | - | -
CCC[C@H]1[C@@H](NC(=O)c2ccc(Cl)c(C(F)(F)F)c2)CC[C@@]23CCCN2C(=O)CCC[C@@H]13 | 0 | - | 0 | 0 | - | - | -
CC1Oc2ccccc2C=C1/C=N/NC(=O)c1ccccc1 (stereo unspecified) | 0 | 0 | 14.0 | 0 | 0 | 0 | 0
O=C1C(C=NCCCN2CCCC2=O)=C(O)c2ccccc21 | 0 | 0 | 18.6 | 0 | 0 | 0 | 0
